Bioassay records from PubChem BioAssay.
Hits are enriched below; roughly 18% of the tested compounds scored in any of these assays.
Six1-Eya2 inh: qHTS Assay for Inhibitors of the Six1/Eya2 Interaction; AID 651725, 2012; activity change, % (no concentration beside the values); 360,000 tested, 0.56% active; AlphaScreen GST-Six1/His-Eya2 binding, biochemical; active compounds read low; Homeobox protein SIX1 (Homo sapiens) + Protein phosphatase EYA2 (Homo sapiens), …; in the data active means activity change below about -65%; inconclusive means mostly about -30% to -63%
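AlphaScreen luminescence read after one hour at 37 °C in darkness. Pin-transferred compounds met GST-Six1 and His-Eya2 protein (5X stock 250 nM/500 nM) plus glutathione donor and Ni-chelate acceptor beads (5X, 50 ug/mL).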
TDP1 block: qHTS Assay for Inhibitors of Tyrosyl-DNA Phosphodiesterase (TDP1); recombinant TDP1, AlphaScreen DNA substrate cleavage; Tyrosyl-DNA phosphodiesterase 1 (Homo sapiens), Q9NUW8; 350,000 tested, 0.28% active; Potency, µM (highest dose often 130 µM), without a hit: top-dose activity change, negative = inhibition, hits mostly inhibitors; further: potency means the concentration at half of the fitted maximal effect; nearly all actives have a fitted effect of over 40% in size
Target sequence (Q9NUW8 whole entry, looked up): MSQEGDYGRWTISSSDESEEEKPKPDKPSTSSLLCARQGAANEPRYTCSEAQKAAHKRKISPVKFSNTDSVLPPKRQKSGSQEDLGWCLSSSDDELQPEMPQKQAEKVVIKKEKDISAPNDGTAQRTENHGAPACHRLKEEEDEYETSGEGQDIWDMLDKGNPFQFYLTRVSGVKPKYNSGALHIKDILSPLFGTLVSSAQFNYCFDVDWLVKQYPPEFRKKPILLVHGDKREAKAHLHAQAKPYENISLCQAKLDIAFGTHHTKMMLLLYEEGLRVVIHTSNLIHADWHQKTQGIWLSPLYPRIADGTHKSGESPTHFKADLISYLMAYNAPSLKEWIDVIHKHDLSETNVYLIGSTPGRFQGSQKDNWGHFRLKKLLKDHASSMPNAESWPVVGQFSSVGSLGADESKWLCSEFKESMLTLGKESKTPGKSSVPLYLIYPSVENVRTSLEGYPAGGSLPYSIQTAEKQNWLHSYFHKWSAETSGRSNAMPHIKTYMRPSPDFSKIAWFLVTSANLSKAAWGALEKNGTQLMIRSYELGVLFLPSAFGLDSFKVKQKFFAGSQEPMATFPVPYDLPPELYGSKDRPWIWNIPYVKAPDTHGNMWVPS
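E. coli-derived human Tdp1, 1 nM final. Cpd preinc 15 min RT; substrate 15 nM final, 5 min RT; AS bead mix 10 ug/ml final, 10 min RT. Signal loss = tyrosine-FITC cleavage. No-enzyme wells = max signal.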
CtBP-E1A inh: qHTS Assay for Inhibitors of the CtBP/E1A Interaction. CtBP / adenovirus E1A interaction (AlphaScreen). AlphaScreen GST-E1A/His-CtBP binding, 1536-well; active compounds read low. activity change, % (no concentration beside the values). 340,000 tested, 0.49% active. AID 651724, 2012; in the data active means activity change below about -65%; inconclusive means mostly about -30% to -63%
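Steps: dispense buffer (Tris pH 8.0, NaCl 300 mM, TCEP 1 mM, BSA, Tween 20); add 5X protein mix (GST-E1A, His-CtBP, 125 nM each); pin 23 nL compound; 2 h at 37 °C, dark; add 5X beads (50 ug/mL); 1 h; read.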
IL1B secr inh: qHTS for Inhibitors of Inflammasome Signaling: IL-1-beta AlphaLISA Primary Screen | activity change, % at 57.5 µM | THP-1 LPS/ATP IL-1B secretion, AlphaLISA, 16 h; active compounds read low | 360,000 tested, 4.7% active | AID 743279, 2014; in the data active means activity change below about -50%; inconclusive means mostly about -30% to -49%
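Secreted IL-1B measured by AlphaLISA bead assay after 16 h compound exposure of THP-1 cells; compounds (final up to 57.5 uM) added 1 h before LPS (250 ng/mL) and ATP (1.25 mM) stimulation; lower signal means less secretion.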
DT40 TDP1 no CPT: qHTS for Inhibitors of human tyrosyl-DNA phosphodiesterase 1 (TDP1): qHTS in cells in absence of CPT. AID 686978, 2013. Potency, µM (highest dose often 46.2 µM), without a hit: at the highest dose activity change, negative = growth inhibition, hits mostly inhibitors. 420,000 tested, 15% active. DT40 Tdp1-/- hTDP1 cells, no CPT, ATP luminescence, 48 h; further: potency means the concentration at half of the fitted maximal effect; nearly all actives have a fitted effect of over 55% in size
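Luminescent ATP content (CellTiter-Glo) served as the growth readout. Knockout chicken DT40 cells expressing human TDP1 were exposed to compounds without camptothecin for a minimum 48 hr at 37 °C.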
TDP1 cell CPT: qHTS for Inhibitors of human tyrosyl-DNA phosphodiesterase 1 (TDP1): qHTS in cells in presence of CPT | chicken DT40 Tdp1-/-;hTDP1 cells + 20 nM CPT, ATP luminescence, 48 h | Potency, µM (top dose mostly 46.2 µM), for inactives: at the highest dose activity change, negative = growth inhibition, most hits filed as inhibitors | 420,000 tested, 12% active | AID 686979, 2013; further: potency means the concentration at half of the fitted maximal effect; nearly all actives have a fitted effect of over 55% in size
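Chicken DT40 Tdp1-/- cells stably complemented with human TDP1 were seeded at 400 cells/well in medium containing 20 nM camptothecin, exposed to pin-transferred compounds, and grown at 37 °C for at least 48 hr. Viability was read as ATP luminescence.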
* marks the source's active call; other numbers are inactive results; [ ] = dose if it differs, or a comment. Unless noted, the call rests on the fitted dose curve; in most records, active means well fitted curve in the direction sought with a large enough effect; inconclusive means small, poorly fitted or top-dose-only effect, or another doubt; inactive means no such curve, though single readings can be large; an effect the other way counts as inactive or inconclusive. On the % scale 0 is the no-effect control and ±100 the full control effect.

Results for O=C(Nc1ccc(F)cc1)Nc1nnc(COc2ccccc2F)s1 ?
Six1-Eya2 inh: 1; TDP1 block: -8%; CtBP-E1A inh: 6; IL1B secr inh: -166*; DT40 TDP1 no CPT: 16µM*; TDP1 cell CPT: 15µM*

How did CC(=O)O[C@H]1CC[C@@]2(C)C(CCC3C2CC[C@]2(C)OC(=O)CCC32)C1 (stereo not given in full) do in these assays?
Six1-Eya2 inh: 5; TDP1 block: 5%; CtBP-E1A inh: 2; IL1B secr inh: 37; DT40 TDP1 no CPT: -27%; TDP1 cell CPT: 1%

Results for Cc1ccc(S(=O)(=O)N2[C@H](CC(=O)c3cccs3)OC[C@@H]2C(C)C)cc1 ?
Six1-Eya2 inh: 15; CtBP-E1A inh: -19; IL1B secr inh: 30; DT40 TDP1 no CPT: 18µM*; TDP1 cell CPT: inconclusive

How did CCCCCCCNC(=O)C1(CC2CC(c3ccc(Cl)cc3)=NO2)CCN(C(=O)CCCCCBr)CC1 (stereo not given) do in these assays?
Six1-Eya2 inh: 5; IL1B secr inh: inconclusive; DT40 TDP1 no CPT: 18µM*; TDP1 cell CPT: 16µM*

What do the screens show for `Cc1cccc(-c2nc(CN3CCCC(C(=O)NC4CCCCC4)C3)c(C)o2)c1` (stereo not given)?
Six1-Eya2 inh: -7; TDP1 block: 5%; CtBP-E1A inh: -7; IL1B secr inh: -6; DT40 TDP1 no CPT: 21µM*; TDP1 cell CPT: 21µM*

How did Cc1ccc(S(=O)(=O)N(C)C)cc1NC(=O)CSc1ncc(C(F)(F)F)cc1Cl do in these assays?
Six1-Eya2 inh: -3; TDP1 block: 2%; CtBP-E1A inh: -1; IL1B secr inh: inconclusive; DT40 TDP1 no CPT: inconclusive; TDP1 cell CPT: inconclusive

How did O=c1[nH]c(=O)n([C@@H]2O[C@H](CO)[C@@H](O)[C@H]2O)cc1Br do in these assays?
TDP1 block: 8%[56.1 µM]; DT40 TDP1 no CPT: -24%; TDP1 cell CPT: 3%

How did Cc1[nH]c2ccccc2c1C(C[N+](=O)[O-])c1ccco1 (stereo not given) do in these assays?
Six1-Eya2 inh: -16; TDP1 block: 3%; CtBP-E1A inh: -8; IL1B secr inh: 4; DT40 TDP1 no CPT: inconclusive; TDP1 cell CPT: inconclusive

What do the screens show for `N#CCC1c2ccccc2CCN1C(=O)Nc1cccc(Cl)c1` (stereo not given)?
Six1-Eya2 inh: 3; TDP1 block: 3%; CtBP-E1A inh: 9; IL1B secr inh: 8; DT40 TDP1 no CPT: inconclusive; TDP1 cell CPT: inconclusive

How did O=c1[nH]c2ccc(NC(=S)NCCc3ccccc3)cc2[nH]1 do in these assays?
Six1-Eya2 inh: -1; CtBP-E1A inh: -16; IL1B secr inh: 103; DT40 TDP1 no CPT: 6%; TDP1 cell CPT: 6%

What do the screens show for `Cc1cccc(OCc2n[nH]c(=S)n2C2CCCCC2)c1`?
Six1-Eya2 inh: -3; TDP1 block: 5%; CtBP-E1A inh: 7; IL1B secr inh: 21; DT40 TDP1 no CPT: inconclusive; TDP1 cell CPT: 23µM*

What do the screens show for `COc1ccccc1NC(=O)CSc1nnc(-c2ccoc2C)n1CC1CCCO1` (stereo not given)?
Six1-Eya2 inh: 7; TDP1 block: -6%; CtBP-E1A inh: -9; IL1B secr inh: -10; DT40 TDP1 no CPT: -18%; TDP1 cell CPT: -7%

Results for COc1c(C)cc(C(O)c2ncc(-c3ccccc3)[nH]2)cc1C (stereo not given) ?
Six1-Eya2 inh: -12; CtBP-E1A inh: -10; IL1B secr inh: -60*; DT40 TDP1 no CPT: inconclusive; TDP1 cell CPT: inconclusive

What do the screens show for `COc1ccc(NC(=S)NCC(c2cccnc2)N2CCOCC2)cc1` (stereo not given)?
Six1-Eya2 inh: 6; TDP1 block: 5%; CtBP-E1A inh: 1; IL1B secr inh: 4; DT40 TDP1 no CPT: 6%; TDP1 cell CPT: 21%

How did O=C(C1CCCN(S(=O)(=O)c2cccc3nsnc23)C1)N1CCc2ccccc2C1 (stereo not given) do in these assays?
Six1-Eya2 inh: -12; TDP1 block: 4%; CtBP-E1A inh: -3; IL1B secr inh: inconclusive; DT40 TDP1 no CPT: 23µM*; TDP1 cell CPT: inconclusive

How did O=C(Nc1nc2n(n1)C(c1ccccc1)C=C(c1ccccc1)N2)c1ccc(Cl)c([N+](=O)[O-])c1 (stereo not given) do in these assays?
TDP1 block: 9%; DT40 TDP1 no CPT: 12µM*; TDP1 cell CPT: 12µM*

How did COc1ccc(-c2cc(C(F)(F)F)nc(SCCC(=O)Nc3ccc(O)cc3)n2)cc1 do in these assays?
TDP1 block: 2%

What do the screens show for `O=C(NCCc1csc(-c2cccnc2)n1)c1cccs1`?
Six1-Eya2 inh: -1; TDP1 block: 5%; CtBP-E1A inh: 0; IL1B secr inh: -15; DT40 TDP1 no CPT: 21µM*; TDP1 cell CPT: inconclusive

How did COc1ccc(NC(=O)CC2C(=O)N(c3ccc(OC)cc3)C(=O)N2C(C)C)cc1 (stereo not given) do in these assays?
Six1-Eya2 inh: 6; TDP1 block: 5%; CtBP-E1A inh: 0; IL1B secr inh: 7; DT40 TDP1 no CPT: -5%; TDP1 cell CPT: 4%

What do the screens show for `Cc1cccc(NC(=O)CCc2c(C)nn(-c3ccc(N4CCCCC4)nn3)c2C)c1`?
Six1-Eya2 inh: -5; TDP1 block: 1%; IL1B secr inh: -14; DT40 TDP1 no CPT: inconclusive; TDP1 cell CPT: inconclusive

Results for Cc1ccc(-c2nnn(CC(=O)N(c3ccccc3F)C(C(=O)NC3CCCC3)c3ccco3)n2)o1 (stereo not given) ?
Six1-Eya2 inh: -12; TDP1 block: 10%; CtBP-E1A inh: -4; IL1B secr inh: -11; DT40 TDP1 no CPT: 16µM*; TDP1 cell CPT: 29µM*

Results for Cc1ccc(C(=O)CCC(=O)N2CCN(C/C=C/c3ccccc3)CC2)cc1 ?
Six1-Eya2 inh: -3; CtBP-E1A inh: 3; IL1B secr inh: 4; DT40 TDP1 no CPT: 21µM*; TDP1 cell CPT: inconclusive

Results for CSc1ccc(Cn2c(C)c(C(=O)NCc3ccc(Cl)c(Cl)c3)sc2=O)cc1 ?
Six1-Eya2 inh: -5; CtBP-E1A inh: -2; IL1B secr inh: -58*; DT40 TDP1 no CPT: inconclusive; TDP1 cell CPT: inconclusive

Results for CCOc1ccc(-c2cc(C(=O)N3CCN(c4ccc(C)cc4)C(C)C3)c3ccccc3n2)cc1 (stereo not given) ?
TDP1 block: 8%; DT40 TDP1 no CPT: 23µM*; TDP1 cell CPT: 21µM*
